Compounds without any hit were thinned out: in the full panel of roughly 79,000, 15% have a hit. Values without a mark were called inactive. The source made the active and inactive calls. No stated cut-off is given here; in the data, active means growth inhibition above about 70%; inactive means the rest.
Key:
[1] = NCI Yeast Anticancer Drug Screen. Data for the rad50 strain (AID 155);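 further: 0% = growth of vehicle-only cultures of the same strain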; conditions: S. cerevisiae rad50 strain growth inhibition; at 50.0 µM; active compounds read high
Outline: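 Cells are treated with compound, grown, and their growth is then scored against vehicle-only cultures of the same repair-deficient yeast strain.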

[2] = NCI Yeast Anticancer Drug Screen. Data for the mec2-1 strain (AID 157); conditions: S. cerevisiae mec2-1 strain, at 50.0 µM, active compounds read high
Outline: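 Compounds were applied to mec2-1 yeast cells. Their growth was then compared with that of vehicle-treated cultures to give growth inhibition.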

[3] = NCI Yeast Anticancer Drug Screen. Data for the sgs1 mgt1 strain (AID 161);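 further: 0% = growth of cultures given vehicle only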; conditions: S. cerevisiae sgs1 mgt1 strain, at 50.0 µM, active compounds read high
Outline: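 Percent growth inhibition was derived by comparing compound-exposed mutant yeast with vehicle-exposed cultures. The strain carries alterations in DNA damage repair.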

[4] = NCI Yeast Anticancer Drug Screen. Data for the cln2 rad14 strain (AID 165);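 further: 0% = growth equal to vehicle treated cultures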; conditions: S. cerevisiae cln2 rad14 strain, at 50.0 µM, active compounds read high
Outline: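 Strain: cln2 rad14 yeast, altered in cell cycle control and DNA damage repair. Read-out: growth inhibition vs vehicle.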

[5] = NCI Yeast Anticancer Drug Screen. Data for the bub3 strain (AID 167); conditions: S. cerevisiae bub3 mutant strain, at 50.0 µM, active compounds read high
Outline: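 Part of a panel of yeast mutants defective in DNA damage repair or cell cycle regulation. Each strain is grown with compound, and inhibition is calculated relative to solvent-treated cultures.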

[6] = NCI Yeast Anticancer Drug Screen. Data for the mlh1 rad18 strain (AID 175); conditions: S. cerevisiae mlh1 rad18 strain growth inhibition; at 50.0 µM; active compounds read high
Outline: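 A repair-deficient yeast strain is exposed to test compound, and growth is scored relative to vehicle-treated controls.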

Row | Compound | growth inhibition [1] | growth inhibition [2] | growth inhibition [3] | growth inhibition [4] | growth inhibition [5] | growth inhibition [6]
1 | CCN(CC)CCN(CC)CC(=O)Nc1ccccc1Cl | -14.9% | -29.9% | -1.65% | 4.35% | -3.6% | -14.2%
2 | CCN(Cc1ccc(CN(CC)C(=O)c2sc3ccccc3c2Cl)cc1)C(=O)c1sc2ccccc2c1Cl | -3.5% | -19.6% | -7.35% | -1.4% | -11.4% | -4.55%
3 | O=C1c2cc(Cl)ccc2NC(=NC2CCCC2)C2CSCN12 (configuration not stated) | 7.8% | -13.2% | 2.8% | -6.35% | -22.8% | 16.6%
4 | COc1c(C)cc(-c2cc(C)c(OC)c(C)c2)cc1C | -3.45% | 8.05% | 1.7% | 9.4% | -8.8% | -3.55%
5 | COc1ccc(C(=O)C2CCC(C(=O)O)C2)cc1 (configuration not stated) | -25.4% | -27.9% | -5.35% | -6.35% | -21.9% | -13.2%
6 | COc1cc(/C=C/c2ccnc3ccccc23)ccc1N(C)C | 4.7% | 24.8% | 15.6% | -32.3% | 29.8% | 24.7%
7 | COc1ccc(Cc2cc3c(cc2OC(C)=O)OCO3)cc1 | -4.2% | -10.3% | -5.75% | 8.9% | 38.2% | 7.25%
8 | O=S(=O)(O)c1ccccc1O | -0.1% | -3.35% | -2.75% | -44.4% | -19.9% | 1.95%
9 | Cc1ccc(S(=O)(=O)N2CCCC(O)c3ccccc32)cc1 (configuration not stated) | -18.2% | -15.8% | -29.4% | 11.7% | 6.65% | 3.85%
10 | CCCc1c(O)c2ccccc2[nH]c1=O | 11.3% | 11.7% | -37.8% | 14.7% | 15.8% | -8.3%
11 | CNc1nc(SCc2ccccc2)c2ncn(C3OC(CO)C(O)C3O)c2n1 (configuration not stated) | 11.3% | 4.8% | 16.9% | 19.9% | 4.95% | 17.9%
12 | NC(CC(=O)N/C=N/C(=O)O)C(=O)O (configuration not stated) | -5.85% | 5.45% | -17.2% | 4.4% | 6.45% | -7.75%
13 | CCCCc1cc(/C=N\NC(N)=O)c2ccccc2n1 | -0.6% | -14.2% | -1.1% | 1.45% | -5.35% | 18.8%
14 | c1ccc(N=c2snc3scc(-c4ccccc4)n23)cc1 | 28.4% | 6.95% | 13.8% | 17.6% | 33.5% | 16.6%
15 | O=C(c1ccccc1)C1CCCCC1 | 1.05% | -3.65% | -6.25% | 6.45% | 4.4% | -3.7%
16 | COC(=O)c1cc(Cl)ccc1Br | 17.4% | 14.1% | -0.05% | 14.8% | -3.85% | 43%
17 | Cc1ccc(S(=O)(=O)N(CCCc2c(Cl)nc(N)nc2Cc2ccccc2)c2ccccc2)cc1 | -9.75% | -16.5% | -17.2% | -73.8% | -0.8% | -4.65%
18 | O=C(OCC(OC(=O)c1ccccc1)C(OC(=O)c1ccccc1)C(OC(=O)c1ccccc1)c1nn[nH]n1)c1ccccc1 (configuration not stated) | 73% (active) | 88.4% (active) | 59.4% | 86.9% (active) | 85.2% (active) | 80.5% (active)
19 | Cc1nc(-c2cc([N+](=O)[O-])cc([N+](=O)[O-])c2)oc1-c1ccccc1 | -15.2% | -1.95% | -7.35% | 13% | -3.25% | -3.4%

Row | Compound | growth inhibition [1] | growth inhibition [2] | growth inhibition [3] | growth inhibition [4] | growth inhibition [5] | growth inhibition [6]
20 | CNC(=O)N(C)C(=O)c1ccncc1C(=O)N(C(=O)NC1CCCCC1)C1CCCCC1 | 32.6% | 2.2% | 7.15% | 20.8% | -3.95% | 1.65%
21 | O=C(O)C1OC1(c1ccccc1Cl)c1ccccc1Cl (configuration not stated) | 7.3% | -13.2% | 7.8% | 1.55% | -3.3% | 9.55%
22 | CC1(C)C2CC3C(=CCCC3C(=O)O)C1C2 (configuration not stated) | 11.4% | 15.3% | -8.55% | 9.8% | 11.1% | 12.8%
23 | NS(=O)(=O)c1ccc(NC(=O)Nc2ccccc2)cc1 | -2.8% | -5.35% | 1.8% | -18.1% | 20.1% | 22.3%
24 | CCOC(=O)c1ccc(NC(=O)Nc2ccccc2C(=O)OC)cc1 | 9.95% | 0.35% | 2.7% | 9.55% | 25.4% | 7.4%
25 | COc1ccc2c(c1OC)C1CCCCC1SCC2=O (configuration not stated) | 14.4% | 6.85% | 0.7% | 5.75% | 12.5% | -16.4%
26 | CN1COc2c3c(c4ccccc4c2C1)CN(C)CO3 | 7.1% | 2.35% | 1.2% | -16.9% | 6.35% | -0.3%
27 | Cc1ccc(S(=O)(=O)SCC(=O)c2ccc(Br)cc2)cc1 | 27.4% | -15.4% | 29.1% | 16.6% | 4.35% | 9.85%
28 | COCC(=O)Oc1ccc[nH]c1=O | 1.55% | 2.6% | 7.85% | -17.1% | -7.25% | 22.2%
29 | C=C(C)c1nc(N)nc(-c2cccc(-c3nc(N)nc(C(=C)C)n3)c2)n1 | -8.2% | -8.35% | 0.2% | -67.6% | -11% | -0.8%
30 | CC(C)CCCC(C)C1CCC2C3CC=C4CC(OC(=O)c5ccncc5)CCC4(C)C3CCC12C (configuration not stated) | 3.2% | -12.1% | -10.2% | -28.4% | -0.4% | -23.6%
31 | CC(N)C(O)C(C)C(=O)O (configuration not stated) | 20.8% | 9.5% | 41.8% | 44.5% | 35% | 7.35%
32 | COc1c2occc2c(OC)c2c(=O)c(S(=O)(=O)NC(=O)Nc3ccc(Cl)cc3)coc12 | 5.7% | -11.8% | 3.65% | -55.8% | -20.3% | 2.4%
33 | CCCCn1c2nc3ccccc3c-2nc2cc(OC)c(OC)cc21 | 26.1% | 15.3% | 14.6% | 5.5% | 12.2% | 35.1%
34 | CC1(C)N=C(N)N=C(N)N1c1ccc(NC(=O)Nc2ccccc2)cc1 | 16.6% | -13.2% | 16.1% | -43.2% | -2.35% | 10.3%
35 | c1ccc(C(CCN2CC3CCC(CC3)C2)c2ccccc2)cc1 | 14.6% | -21.4% | -17.9% | -22.6% | -21.9% | 22.6%
36 | C=C1C(=O)O[C@@H]2[C@H]3O[C@]3(C)CCC=C(C)CC[C@@H]12 | -2.7% | -7.05% | 2.15% | 9.05% | -11.8% | -6.75%
37 | S=C=NCCCCCCCCCCCCN=C=S | 94.4% (active) | 89.5% (active) | 94.2% (active) | 58.5% | 89.7% (active) | 94.7% (active)

Source: PubChem BioAssay (NCI)
